Measurements from PubChem BioAssay (Tox21).
Values without a mark were called inactive. Records with an inconclusive call do not appear. A call without a number means that no potency is given here. Active and inactive are the calls of the source. Unless noted, the call rests on the fitted dose curve; in most records, active means well fitted curve in the direction sought with a large enough effect in the repeat runs; inconclusive means weak or mixed curves; inactive means no such curve, though single readings can be large; an effect the other way counts as inactive or inconclusive.

Experiments:
[1] = molecular target: Thyrotropin-releasing hormone receptor (Homo sapiens) (UniProt P34981); test: qHTS assay to identify small molecule agonists of the thyrotropin-releasing hormone receptor (TRHR) signaling pathway (AID 1346891; calls by dose curve;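 further: HEK293 cells expressing TRHR with calcium dye readout; series mostly up to about 58 µM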)
Outline: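 Cells: TRHR-Hek293, seeded and incubated 18 h. Dye loading: 2 h at 37 °C. Compound added from DMSO stock by pin tool. Read-out: kinetic calcium fluorescence over 3 min.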

[2] = Human pregnane X receptor (PXR) small molecule agonists, qHTS cell viability counter screen (AID 1346977); further: nearly all actives have a fitted effect of over 50% in size; further: potency means the concentration at half of the fitted maximal effect
Outline: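 Cytotoxicity counter screen run in the same wells as the PXR luciferase assay, using PXR-Luc HepG2 cells in charcoal-stripped serum medium. Viability: CellTiter-Fluor fluorescence after 24hr compound treatment.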

[3] = Caspase-3/7 induction in CHO-K1 cells by small molecules, qHTS assay (AID 1346980); further: nearly all actives have a fitted effect of over 15% in size; further: potency means the concentration at half of the fitted maximal effect
Outline: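 Wild-type CHO-K1 cells exposed to compounds for 17hr at 37 C, 5% CO2. Caspase-3/7 activity then measured by Caspase-Glo 3/7 luminescence after 30min at room temperature.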

[4] = molecular target: Nuclear receptor subfamily 1 group I member 2 (Homo sapiens) (UniProt O75469); test: Human pregnane X receptor (PXR) small molecule agonists, qHTS assay (AID 1346982); further: nearly all actives have a fitted effect of over 35% in size; further: potency means the concentration at half of the fitted maximal effect
Outline: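 Compound-induced hPXR transactivation of a CYP3A4 luciferase reporter was scored in HepG2 PXR-Luc cells over 24 hr at 37 C, 5% CO2, by luminescence.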

[5] = molecular target: Nuclear receptor subfamily 1 group I member 2 (Rattus norvegicus) (UniProt Q9R1A7); test: Rat pregnane X receptor (rPXR) activation by small molecules, qHTS assay (AID 1346983); details: rPXR luciferase reporter cells, One-Glo luminescence, 24 h; max activation: stronger effect = higher value; further: nearly all actives have a fitted effect of over 20% in size
Outline: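 Cell-based rPXR activation assay: rPXR cells, 2,000 per well, rested 5hr at 37 C, then exposed to compounds in DMSO for 24 hr at 37 C. Luciferase activity read by One-Glo luminescence after 30 min at room temperature.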

[6] = Caspase-3/7 induction in HepG2 cells by small molecules, qHTS assay (AID 1346978); further: nearly all actives have a fitted effect of over 15% in size; further: potency means the concentration at half of the fitted maximal effect
Outline: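 Wild-type HepG2 cells, 2,000/well, settled 5 hr at 37 C and 5% CO2, then compound-treated for 17 hr; caspase-3/7 activity read by luminescent Caspase-Glo 3/7 after 30 min at room temperature.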

[7] = Caspase-3/7 induction in CHO-K1 cells by small molecules, qHTS cell viability counter screen (AID 1346979); further: nearly all actives have a fitted effect of over 35% in size; further: potency means the concentration at half of the fitted maximal effect
Outline: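 Cytotoxicity counter screen run in parallel with the caspase-3/7 assay: CHO-K1 cells, 16hr compound treatment at 37C, then CellTiter-Fluor for 1hr before fluorescence reading.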

[8] = Caspase-3/7 induction in HepG2 cells by small molecules, qHTS cell viability counter screen (AID 1346981); further: nearly all actives have a fitted effect of over 30% in size; further: potency means the concentration at half of the fitted maximal effect
Outline: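 Viability determined by CellTiter-Fluor fluorescence in HepG2 wells also used for the luminescent Caspase-Glo 3/7 read. Compounds were present for 16 hr at 37 C, 5% CO2 before reagent addition.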

[9] = molecular target: Nuclear receptor subfamily 1 group I member 2 (Homo sapiens) (UniProt O75469); test: Human pregnane X receptor (PXR) activation by small molecules, qHTS assay (AID 1346985); further: nearly all actives have a fitted effect of over 40% in size
Outline: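 DPX-2 cells (HepG2 co-transfected with a PXR response element and a CYP3A4-promoter luciferase construct) were seeded at 2,000 per well, rested 5 hr at 37C, then exposed to DMSO-dissolved compounds for 24 hr. Activation was read as luciferase luminescence.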

[10] = molecular target: Nuclear receptor subfamily 1 group I member 2 (Homo sapiens) (UniProt O75469); test: CYP3A4 induction through human pregnane X receptor (PXR) by small molecules, qHTS assay (AID 1346984); further: nearly all actives have a fitted effect of over 40% in size
Outline: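 Readings come from a luciferase reporter: DPX-2 cells, which are HepG2 cotransfected with PXR and a CYP3A4-promoter construct, were exposed to test compounds for 24 h at 37C before One-Glo detection.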

Chain of Thyrotropin-releasing hormone receptor (Homo sapiens) (P34981 whole entry, looked up): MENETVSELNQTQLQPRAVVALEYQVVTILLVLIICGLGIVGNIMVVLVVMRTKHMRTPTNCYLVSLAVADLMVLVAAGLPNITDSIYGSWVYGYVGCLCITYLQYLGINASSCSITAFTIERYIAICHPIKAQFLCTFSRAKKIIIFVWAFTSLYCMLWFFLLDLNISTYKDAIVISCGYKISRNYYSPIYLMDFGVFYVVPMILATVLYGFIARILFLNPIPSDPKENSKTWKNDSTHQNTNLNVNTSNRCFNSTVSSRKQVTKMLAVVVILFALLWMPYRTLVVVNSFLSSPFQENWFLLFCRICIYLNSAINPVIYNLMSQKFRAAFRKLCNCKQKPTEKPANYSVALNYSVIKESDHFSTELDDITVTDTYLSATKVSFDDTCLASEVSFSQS
Chain of Nuclear receptor subfamily 1 group I member 2 (Rattus norvegicus) (Q9R1A7 whole entry, looked up): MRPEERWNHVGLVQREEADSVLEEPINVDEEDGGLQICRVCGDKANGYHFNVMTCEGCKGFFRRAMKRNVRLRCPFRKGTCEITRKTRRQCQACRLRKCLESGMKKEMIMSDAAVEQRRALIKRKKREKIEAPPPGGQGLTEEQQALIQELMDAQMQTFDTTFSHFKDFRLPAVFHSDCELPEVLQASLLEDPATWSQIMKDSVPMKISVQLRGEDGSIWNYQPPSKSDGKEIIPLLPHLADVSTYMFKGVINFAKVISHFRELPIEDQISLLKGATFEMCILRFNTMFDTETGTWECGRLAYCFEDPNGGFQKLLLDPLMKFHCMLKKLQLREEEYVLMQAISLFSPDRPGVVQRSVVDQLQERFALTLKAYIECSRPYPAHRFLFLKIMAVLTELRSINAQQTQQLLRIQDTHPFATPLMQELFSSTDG
Chain of Nuclear receptor subfamily 1 group I member 2 (Homo sapiens) (O75469 whole entry, looked up): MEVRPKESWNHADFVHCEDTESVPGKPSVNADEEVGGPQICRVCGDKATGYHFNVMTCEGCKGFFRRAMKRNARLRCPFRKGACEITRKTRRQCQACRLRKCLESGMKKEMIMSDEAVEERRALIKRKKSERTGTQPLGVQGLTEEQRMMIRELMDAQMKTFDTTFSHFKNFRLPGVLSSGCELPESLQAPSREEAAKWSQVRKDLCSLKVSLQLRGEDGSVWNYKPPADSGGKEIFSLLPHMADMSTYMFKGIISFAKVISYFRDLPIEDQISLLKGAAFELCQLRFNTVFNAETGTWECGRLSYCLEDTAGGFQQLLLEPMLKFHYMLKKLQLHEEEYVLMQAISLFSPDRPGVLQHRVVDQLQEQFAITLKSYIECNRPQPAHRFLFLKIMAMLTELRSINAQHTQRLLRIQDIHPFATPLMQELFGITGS

SMILES | Potency [1] | Potency [2] | Potency [3] | Potency [4] | max activation [5] | Potency [6] | Potency [7] | Potency [8] | Potency [9] | Potency [10]
CCCCCCNC(=O)n1cc(F)c(=O)[nH]c1=O | inactive | inactive | inactive | 15 µM (active) | -10.4% | – | – | – | – | –
C/C=C/C=C/C=O | inactive | – | – | inactive | – | inactive | inactive | inactive | – | –
COC(=O)c1nc(Cl)c(Cl)nc1N | inactive | – | inactive | 10.6 µM (active) | – | inactive | 8.41 µM (active) | – | – | –
C/C=C(/C(=C/C)c1ccc(O)cc1)c1ccc(O)cc1 | inactive | inactive | inactive | inactive | 0.107% | – | – | – | inactive | –
CC(C)(C)C(=O)C(=O)O | inactive | – | inactive | – | – | inactive | inactive | inactive | – | –
C[C@@H](O[C@H]1OCCN(Cc2n[nH]c(=O)[nH]2)[C@H]1c1ccc(F)cc1)c1cc(C(F)(F)F)cc(C(F)(F)F)c1 | inactive | – | inactive | – | – | 33.5 µM (active) | 29.8 µM (active) | 29.8 µM (active) | – | –
COc1cc(C(=O)NCCCCCC(=O)O)cc(OC)c1OC | inactive | inactive | inactive | inactive | -0.807% | – | – | inactive | inactive | inactive
CN1CCCC(CC2c3ccccc3Sc3ccccc32)C1 (stereo not given) | inactive | 29.8 µM (active) | inactive | – | -1.72% | – | – | – | inactive | –
Clc1cc(Cl)nc(Cl)n1 | inactive | – | inactive | inactive | – | inactive | inactive | inactive | – | –
CCOC(=O)c1ccc(I)cc1 | inactive | – | inactive | inactive | – | inactive | inactive | inactive | – | –
O=C1CCCCCCCCCCOCCCCO1 | inactive | – | – | inactive | – | inactive | inactive | inactive | – | –
FC(F)(F)c1ccccc1Cl | inactive | – | inactive | – | – | inactive | inactive | – | – | –
Cc1ccc2c(Br)cc(Br)c(O)c2n1 | inactive | inactive | – | – | -3.38% | – | 21.1 µM (active) | – | – | inactive
CN1C[C@H](C(=O)N[C@]2(C)O[C@@]3(O)[C@@H]4CCCN4C(=O)[C@H](Cc4ccccc4)N3C2=O)C[C@@H]2c3cccc4[nH]cc(c34)C[C@H]21 | inactive | 21.1 µM (active) | – | 10.6 µM (active) | – | – | 26.6 µM (active) | 26.6 µM (active) | – | –
CCCCCCCCCCCCCCN(CCO)CCO | inactive | – | inactive | 12.2 µM (active) | – | 30.6 µM (active) | 27.3 µM (active) | 68.6 µM (active) | – | –
CO[C@]1(NC(=O)CSC(F)F)C(=O)N2C(C(=O)O)=C(CSc3nnnn3CCO)CO[C@H]21 | inactive | – | inactive | – | – | inactive | inactive | – | – | –
NNC(=O)CP(=O)(c1ccccc1)c1ccccc1 | inactive | inactive | – | inactive | – | – | inactive | inactive | inactive | inactive
Nc1nc2ccc([N+](=O)[O-])cc2s1 | inactive | – | inactive | – | – | inactive | 47.2 µM (active) | – | – | –
CC(=O)OCCN(CCOC(C)=O)c1ccc(N=Nc2ccc([N+](=O)[O-])cc2C#N)cc1 | inactive | – | inactive | – | – | inactive | 54.5 µM (active) | – | – | –

SMILES | Potency [1] | Potency [2] | Potency [3] | Potency [4] | max activation [5] | Potency [6] | Potency [7] | Potency [8] | Potency [9] | Potency [10]
Nc1ncnc2c1ncn2[C@H]1CC[C@@H](CO)O1 | inactive | inactive | – | – | 1.66% | – | inactive | inactive | inactive | –
CC(C)(C)CC(=O)OCC(=O)[C@@]1(O)CC[C@H]2[C@@H]3CCC4=CC(=O)C=C[C@]4(C)[C@H]3[C@@H](O)C[C@@]21C | inactive | inactive | inactive | – | – | – | – | – | – | –
O=C(CCCN1CC=C(n2c(=O)[nH]c3ccccc32)CC1)c1ccc(F)cc1 | inactive | – | inactive | – | 0.857% | inactive | inactive | inactive | – | –
OCCN1CCN(CCCN2c3ccccc3Sc3ccc(Cl)cc32)CC1 | inactive | 29.8 µM (active) | – | 10.6 µM (active) | 5.45% | – | 29.8 µM (active) | – | inactive | –
OC1(c2ccccc2)CCNCC1 | inactive | inactive | inactive | inactive | – | – | – | inactive | – | –
C[C@@H]1CN(CCCn2c3ccccc3c3ccccc32)C[C@H](C)N1 | inactive | 29.8 µM (active) | – | inactive | -9.24% | – | 29.8 µM (active) | 29.8 µM (active) | – | –
CCCCCCCCCCC(=O)O | inactive | inactive | inactive | – | – | – | – | inactive | – | –
CCCCCCCCC(CCCCCC)C(=O)O (stereo not given) | inactive | – | inactive | inactive | – | inactive | inactive | inactive | – | –
CC1(C)[C@H](C(=O)O)N2C(=O)C[C@H]2S1(=O)=O | inactive | – | inactive | – | – | inactive | inactive | inactive | – | –
Oc1ccc(Cl)c2cccnc12 | inactive | – | 6.68 µM (active) | – | -0.0207% | inactive | 6.68 µM (active) | inactive | inactive | –
OC[C@H]1O[C@@H](n2cnc3c(=S)nc[nH]c32)[C@H](O)[C@@H]1O | inactive | – | inactive | – | -1.15% | inactive | inactive | inactive | inactive | inactive
CCCCN(CCN(CCCC)C(=O)N1CCOCC1)C(=O)N1CCOCC1 | inactive | – | inactive | – | – | inactive | inactive | inactive | – | –
CCCCCCC(C)(C)C(=O)O | inactive | – | inactive | 48.6 µM (active) | – | inactive | inactive | inactive | – | –
O=C(O)C[C@H](NC(=O)OCc1ccccc1)C(=O)O | inactive | inactive | inactive | inactive | – | – | – | inactive | – | –
CCOC(=O)[C@H](CCc1ccccc1)N[C@@H](C)C(=O)N(CC(=O)O)C1Cc2ccccc2C1 | inactive | inactive | inactive | 11.9 µM (active) | – | – | – | inactive | – | –
CC1=C(CC=O)C(C)(C)CCC1 | inactive | – | – | 24.3 µM (active) | – | inactive | inactive | inactive | – | –
CC(=O)N/N=C/c1ccc([N+](=O)[O-])o1 | inactive | – | inactive | – | -3.83% | inactive | 29.8 µM (active) | inactive | inactive | –
CCCC(=O)C(=O)O | inactive | – | inactive | – | – | inactive | inactive | inactive | – | –
